# Bioassay records from PubChem.
# This is a sample that favours compounds with a hit; in the whole collection about 5% have one here.
# CHT block: inhibitors of human choline transporter CHT; CHT-expressing cells, membrane potential dye, choline response; hits give low values; 0.86% of 310,000 active; B-score at 10 µM; AID 488975; Q9GZV3;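 active means B-score over 3 SD under the library average, and starting fluorescence ratio not unusually high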;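 further: choline stimulus applied at its EC90 after an EC20 pre-addition; B-score computed on integrated fluorescence ratio after choline addition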
# ALR H2O2 inh: inhibitors of human sulfhydryl oxidase ALR; AID 485317; P55789; 3.8% of 290,000 active; inhibition, % (concentration not given with the values); purified ALR, DTT oxidation, H2O2 HRP-luminol luminescence;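 active means mean replicate inhibition above about 79%, with every replicate also reaching it, limit read from the data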
# CHT allo act: allosterically activates the human high affinity choline transporter. B-score at 10 µM. Q9GZV3. 0.49% of 310,000 active. CHT-expressing cells, membrane potential dye, choline EC20; hits give high values; LV-AA mutant CHT in HEK293 cells;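 active means initial fluorescence not abnormally high and integrated response B-score, plate-corrected, over 3 SD above library mean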
# PREPL inh: human PREPL enzyme inhibition; 0.68% of 320,000 active; recombinant PREPL, fluorescence polarization activity-based probe; AID 2751; inhibition, % at 5.96 µM; in the data active means inhibition above about 43%;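 further: 0% = enzyme with DMSO and 100% = wells lacking enzyme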
# AI-2 QS modul: modulates the Vibrio harveyi AI-2 quorum sensing system. Vibrio harveyi JMH597 AI-2 luminescence/OD600 ratio, 9 h; hits give low values; strain lacks LuxN and CqsS sensors; 0 = neutral-control median. activity change, % at 7.5 µM. 0.4% of 300,000 active; in the data active means activity change below about -75%, passing the limit was not always enough;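 further: luminescence divided by OD600 gain over 9 h not by final OD600 alone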
# CHT act confirm: confirmation of human choline transporter (CHT) activators; AID 504833; 91% of 2,500 active; activation, % at 10 µM; shares compounds with CHT allo act; CHT-expressing cells, membrane potential dye fluorescence (FDSS); % of choline EC20–EC90 response window; HEK293 expressing CHT LV-AA mutant; choline added at its EC20;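 active means primary screen active, with duplicate mean activation above negative control mean plus 3 SD, cut at about 11% in these data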
# HEK293 MP dye: activity in parental HEK293 cells lacking CHT | shares compounds with CHT allo act | membrane potential dye fluorescence (FDSS); measured after EC20 choline addition | ratio readout change at 10 µM, hits read low | 62% of 2,500 active | AID 623908;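 active means duplicate-averaged ratio beyond 3 SD from buffer wells, up or down, though filed actives are nearly all decreases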
# The depositor's hits bear a star; i = inactive; ? = inconclusive; . = not tested or not shown.
SMILES,CHT block,ALR H2O2 inh,CHT allo act,PREPL inh,AI-2 QS modul,CHT act confirm,HEK293 MP dye
CC(=O)Nc1ccc(S(=O)(=O)Nc2nc3ccccc3nc2Nc2ccccc2)cc1,i,.,i,20,16,.,.
CC(C)c1ccc(NC(=O)c2ccc(Br)o2)cc1,i,6,i,3,7,.,.
CC(C)CN(C(=O)CSc1nnc(-c2cccs2)n1N)c1c(N)n(Cc2ccccc2)c(=O)[nH]c1=O,i,.,6.7*,-2,17,26*,i
CCOC(=O)N1CCN(C(=O)CN(C)S(=O)(=O)c2ccc(F)cc2)CC1,i,-8,i,-8,26,.,.
CCOC(=O)C1(CCOc2ccccc2)CCN(Cc2ccc(-n3cccn3)cc2)CC1,i,-23,6.3*,-79,36,27*,i
CCCc1[nH]n(-c2ccc([N+](=O)[O-])cc2)c(=O)c1C=NCCCn1ccnc1,i,17,i,-8,4,37*,-48*
CCC(=O)NC(c1ccc(C)cc1)c1ccc2cccnc2c1O (stereo unspecified),i,-5,i,-6,-13,.,.
Cc1cc(OCC(=O)Nc2ccc(F)c(F)c2)nc(C(C)C)n1,i,-6,i,-4,8,.,.
Cc1cnccc1CN(C)C(=O)CC1C(=O)NCCN1CC1CCCCC1 (stereo unspecified),i,-3,7.7*,6,14,0,i
Cc1cc2[nH]c(=O)c(=O)[nH]c2cc1S(=O)(=O)Nc1ccccc1F,i,.,7.7*,3,27,3,i
Cc1cc2nc3ccc(N(C)C)cc3nc2cc1N,i,92*,i,23,18,30*,-24*
O=C(NCC(c1ccco1)N1CCc2ccccc21)c1ccc([N+](=O)[O-])cc1 (stereo unspecified),i,24,i,0,0,.,.
Cc1ccc(Oc2ccc(NC(=O)CCC(=O)OCC(=O)c3cccs3)cc2)cc1C,i,0,i,6,-23,.,.
CCC(C)(C)NC(=O)CN(C(=O)C(=O)Nc1ccc2c(c1)OCCO2)N1CCOCC1,i,4,i,9,46,.,.
CCCNC(=S)N1CCC(C(=O)c2ccc(OC)cc2)CC1,i,-3,6.7*,-4,11,-20,i
CCC(=O)Nc1ccc(N2CCCCC2)cc1,i,.,i,11,37,.,.
CCOC(=O)Cn1c2ccc(C)cc2c2nc(C)sc21,i,.,i,4,9,.,.
O=C(c1ccccc1Sc1cccc2ccccc12)N1CCOCC1,i,-14,i,6,.,.,.
CC(=O)c1ccc(NC(=O)C2CCC(C)(C(=O)O)C2(C)C)cc1 (stereo unspecified),i,1,i,6,13,.,.
CC(=O)c1c[nH]c(C(=O)Nc2ccc(N3CCCCCC3)cc2)c1,.,?,.,10,.,.,.
O=C(Nc1ccnn1C1CCN(C/C=C/c2ccccc2)CC1)c1ccccc1Cl,i,-16,i,-39,50,.,.
Cc1cc(N2CCOCC2)nc2ccccc12,i,2,6.5*,24,8,45*,-51*
O=C(C1CC1)N1CCN(c2ccnc3cc(Cl)ccc23)CC1,i,-8,7.3*,0,13,65*,-67*
CC(Nc1[nH]c(=O)n(C)c(=O)c1N=O)c1ccccc1 (stereo unspecified),i,6,i,0,6,.,.
O=C(CSc1nc2ccccc2c(=O)n1-c1ccc(Cl)cc1)N/N=C/C=C/c1ccccc1[N+](=O)[O-],i,-1,7.7*,2,12,13*,i
CCCOC(=O)CSc1nc(N2CCOCC2)c2c(c1C#N)CC(C)(C)OC2,i,-7,i,12,4,.,.
Cc1cc(C(=O)N/N=C/c2ccco2)c2ccccc2n1,i,-5,i,6,29,.,.
O=C(COC(=O)CC1CCS(=O)(=O)C1)Nc1ccc(F)cc1 (stereo unspecified),.,-10,.,1,.,.,.
COc1ccc(-c2nnc3ccc(SCC(=O)N4CCCCC4)nn23)cc1OC,i,-13,i,6,16,20*,i
